Assay outcomes from PubChem.
GAA850 FXN act: activators of GAA850 frataxin (FXN) promoter; HEK293 lucGAA850 FXN promoter luciferase reporter, 24 h; percent of 10 µM SAHA response; activation, % at 6 µM; 360,000 compounds, 0.56% hits;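 active means activation above the average of all compounds screened plus 3 SD, cutoff fixed separately per campaign, cut at about 7.5% in these data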;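 further: 0% = DMSO wells and 100% = 10 µM SAHA wells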
hgDAF-12 ag: agonists of H. glycines DAF-12 nuclear receptor; activation, % at 6.8 µM; AID 687014; 370,000 compounds, 1.8% hits; HEK293 GAL4-hgDAF12 UAS-luciferase reporter, agonist luminescence; normalized to butyrate control;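 active means activation above a cutoff set at the mean of all screened compounds plus 3 SD, cut at about 10% in these data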;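 further: 0% = DMSO wells and 100% = sodium butyrate wells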
ssDAF-12 act: activates DAF-12 receptor from parasite S. stercoralis | HEK293 ssDAF-12/GRIP1 lit1-tk-luc reporter, luminescence; % of 3 µM dafachronic acid response | activation, % at 6.8 µM | 370,000 compounds, 1% hits | AID 652126;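 active means activation above the mean over all tested compounds plus 3 SD, cut at about 0.9% in these data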;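 further: 0% = DMSO-only wells and 100% = 3 µM delta7-dafachronic acid wells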
hcDAF-12 act: activates DAF-12 receptor from parasite H. contortus | HEK293 hcDAF-12 lit1-tk-luc reporter, luminescence; 0% DMSO, 100% Δ7-dafachronic acid | activation, % at 6.8 µM | 370,000 compounds, 1.4% hits;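 active means activation above the mean of all tested compounds plus 3 SD, cut at about 5.5% in these data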;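 further: 100% = response to 3 µM Δ7-dafachronic acid high control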
DAX1 inh-1: inhibits human nuclear receptor DAX1; HEK293 Gal4-DAX1 luciferase reporter, luminescence; 340,000 compounds, 0.99% hits; inhibition, % at 6.75 µM;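 active means inhibition above the mean over all tested compounds plus 3 SD, cut at about 4.2% in these data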;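 further: 0% = DAX1-transfected cells with DMSO and 100% = empty-vector control cells with DMSO; inhibition shows as a rise in luminescence from relieved DAX1 repression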
Target sequence (P51843 207-470 limits assumed): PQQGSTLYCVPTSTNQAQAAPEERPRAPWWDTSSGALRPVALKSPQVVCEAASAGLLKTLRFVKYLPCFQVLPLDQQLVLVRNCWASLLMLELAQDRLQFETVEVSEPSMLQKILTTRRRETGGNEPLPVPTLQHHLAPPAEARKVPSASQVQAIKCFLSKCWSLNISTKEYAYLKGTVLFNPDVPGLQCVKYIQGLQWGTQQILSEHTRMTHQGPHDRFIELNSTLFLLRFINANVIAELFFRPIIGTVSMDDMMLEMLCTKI
DAX1 inh-2: DAX1 (NR0B1) inhibition, primary screen | HEK293T StAR-luciferase reporter, SF-1/DAX-1 repression relief | 370,000 compounds, 1.1% hits | inhibition, % at 6.8 µM;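 active means inhibition above the mean over all tested compounds plus 3 SD, cut at about 3.6% in these data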;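 further: 0% = DAX-1 cells with DMSO and 100% = cells lacking DAX-1 with DMSO; higher inhibition means more luminescence from relief of DAX-1 repression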
Active calls of the source: *. Sampled rows, rich in hits. Any-hit rate of the full collection: about 4.5%.

Screening CSCC[C@@H](C(=O)O)N1Cc2ccccc2C1=O returned GAA850 FXN act 2, hgDAF-12 ag -3, ssDAF-12 act 0, hcDAF-12 act 6.0*, DAX1 inh-1 0 and DAX1 inh-2 0.
`CC(=O)C(C(c1ccccc1)N1CCOCC1)N1CCOCC1` (stereo unspecified) gave GAA850 FXN act 2, hgDAF-12 ag -3, ssDAF-12 act -1, hcDAF-12 act 0, DAX1 inh-1 0 and DAX1 inh-2 0.
CCOC(=O)c1c(-c2ccccc2)c[nH]c1C was read as GAA850 FXN act 4, hgDAF-12 ag 2, ssDAF-12 act -1, hcDAF-12 act -1, DAX1 inh-1 2 and DAX1 inh-2 1.
Screening Cc1cccc(NC(=O)c2n[nH]c([N+](=O)[O-])c2Br)c1C returned GAA850 FXN act 1, hgDAF-12 ag 11*, ssDAF-12 act 1, hcDAF-12 act 3, DAX1 inh-1 0 and DAX1 inh-2 3.6*.
`COCCN=c1scc(-c2ccco2)n1/N=C/c1ccc(O)c(O)c1O` gave GAA850 FXN act 5, hgDAF-12 ag 1, ssDAF-12 act -1, hcDAF-12 act -1, DAX1 inh-1 0 and DAX1 inh-2 0.
For Cc1ccccc1NC(=O)CCNS(=O)(=O)c1cccc2nsnc12 the results were GAA850 FXN act 0, hgDAF-12 ag 1, ssDAF-12 act -1, hcDAF-12 act -3, DAX1 inh-1 0 and DAX1 inh-2 0.
Screening COC(=O)[C@H](CC(C)C)N(CCCc1cn(Cc2ccc(C)cc2)nn1)S(=O)(=O)c1ccccc1Br returned hgDAF-12 ag 0, ssDAF-12 act -1, hcDAF-12 act -4 and DAX1 inh-2 -3.
Screening O=C(Nc1ccc(NC(=O)c2ccccc2O)cc1)Nc1ccc(F)cc1F returned GAA850 FXN act -1, hgDAF-12 ag 0, ssDAF-12 act 1.6*, hcDAF-12 act -1, DAX1 inh-1 0 and DAX1 inh-2 0.
Screening COc1ccc2cc(CCNC(=O)c3cc4ccccc4o3)c(=O)[nH]c2c1 returned GAA850 FXN act 1, hgDAF-12 ag -3, ssDAF-12 act -1, hcDAF-12 act -1, DAX1 inh-1 -1 and DAX1 inh-2 -3.
For Cc1ccc(C(=O)Nc2ccc(N3CCN(S(C)(=O)=O)CC3)cc2)cc1C the results were GAA850 FXN act 3, hgDAF-12 ag 6, ssDAF-12 act -1, hcDAF-12 act -1 and DAX1 inh-2 0.
O=C(NCCc1c[nH]c2ccccc12)OCc1cn(Cc2ccc(F)c(F)c2)nn1 was read as hgDAF-12 ag 0, ssDAF-12 act -1, hcDAF-12 act 4 and DAX1 inh-2 0.
COc1ccc2[nH]c(N=Nc3ccccc3C)c(O)c2c1 was read as GAA850 FXN act 4, hgDAF-12 ag 9, ssDAF-12 act 0, hcDAF-12 act 6.5*, DAX1 inh-1 1 and DAX1 inh-2 0.
For CCOc1ccccc1NC(=O)COC(=O)c1cc[n+]([O-])cc1 the results were GAA850 FXN act 1, hgDAF-12 ag -2, ssDAF-12 act 0, hcDAF-12 act -1, DAX1 inh-1 5.4* and DAX1 inh-2 0.
Cc1ccc(-c2nc3ccc(Cl)cn3c2Cc2ccccc2C(F)(F)F)cc1 was read as hgDAF-12 ag 10, ssDAF-12 act 0, hcDAF-12 act 3 and DAX1 inh-2 3.
Screening O=C(O)CCC(=O)N1N=C(c2ccccc2)CC1c1ccc2c(c1)OCO2 (stereo unspecified) returned GAA850 FXN act 2, hgDAF-12 ag 9, ssDAF-12 act 1, hcDAF-12 act 5.7*, DAX1 inh-1 2 and DAX1 inh-2 0.
Screening COc1ccc(C(=O)Nc2cnc3ccccn3c2=O)cc1 returned GAA850 FXN act 4, hgDAF-12 ag 12*, ssDAF-12 act 0, hcDAF-12 act 1, DAX1 inh-1 4 and DAX1 inh-2 3.
COc1ccc(CNC(=O)Cn2cc3c(n2)CCCCC3)cc1 was read as GAA850 FXN act 1, hgDAF-12 ag -3, ssDAF-12 act -1, hcDAF-12 act -2, DAX1 inh-1 5.7* and DAX1 inh-2 0.
Screening Cc1cccc(-c2cccc3c4c([nH]c23)[C@@H]2C[C@H](N(C)C(=O)c3ccccc3C)[C@H]([C@H](C)O)CN2CC4)c1 returned hgDAF-12 ag 0, ssDAF-12 act -2, hcDAF-12 act -1 and DAX1 inh-2 -1.
Screening C[C@H]1CN([C@@H](C)CO)C(=O)CCCn2cc(nn2)CO[C@@H]1CN(C)C(=O)NC1CCCCC1 returned hgDAF-12 ag 1, ssDAF-12 act -1, hcDAF-12 act 0 and DAX1 inh-2 4.1*.
`O=C(N/N=C/c1c[nH]c2ccccc12)c1cc(-c2ccccc2)n[nH]1` gave GAA850 FXN act 2, hgDAF-12 ag 2, ssDAF-12 act 0, hcDAF-12 act 1, DAX1 inh-1 1 and DAX1 inh-2 0.
CCOc1ccc(NC(=O)c2cc(Cl)nc3ccccc23)cc1 was read as GAA850 FXN act 0, hgDAF-12 ag 1, ssDAF-12 act 0, hcDAF-12 act 1, DAX1 inh-1 4.3* and DAX1 inh-2 0.
CNS(=O)(=O)c1cccc(C(=O)NCC2(N3CCCCC3)CCCCC2)c1 was read as GAA850 FXN act 1, hgDAF-12 ag -1, ssDAF-12 act -1, hcDAF-12 act 2, DAX1 inh-1 0 and DAX1 inh-2 0.
For Cc1onc(-c2ccccc2)c1CNC(=O)C1COc2ccccc2O1 (stereo unspecified) the results were GAA850 FXN act 1, hgDAF-12 ag 1, ssDAF-12 act -2, hcDAF-12 act 0, DAX1 inh-1 4.6* and DAX1 inh-2 0.
`O=C(C1=NN[C@@H]2C(=O)N(c3cccc(C(F)(F)F)c3)C(=O)[C@H]12)c1ccc2ccccc2n1` gave GAA850 FXN act 0, hgDAF-12 ag -13, ssDAF-12 act -3, hcDAF-12 act -5, DAX1 inh-1 0 and DAX1 inh-2 -3.
For C/C(=N\NC(=O)c1ccccc1OCCOc1ccccc1)c1ccccc1F the results were GAA850 FXN act -3, hgDAF-12 ag 1, ssDAF-12 act 0, hcDAF-12 act 1, DAX1 inh-1 -1 and DAX1 inh-2 -4.
For Cc1ccn(CCC(=O)N2CCc3ccccc32)n1 the results were GAA850 FXN act 2, hgDAF-12 ag 0, ssDAF-12 act 0, hcDAF-12 act 1, DAX1 inh-1 1 and DAX1 inh-2 4.1*.
COC(=O)C1C(=O)c2c([nH]c(C(=O)OCC3CCCO3)c2C)CC1C (stereo unspecified) was read as GAA850 FXN act 4, hgDAF-12 ag 7, ssDAF-12 act 0, hcDAF-12 act 4, DAX1 inh-1 5.8* and DAX1 inh-2 3.
Screening COc1ccccc1C(=O)NC(C)C(c1cccs1)N1CCOCC1 (stereo unspecified) returned GAA850 FXN act 4, hgDAF-12 ag 3, ssDAF-12 act 1.7*, hcDAF-12 act 2, DAX1 inh-1 1 and DAX1 inh-2 0.
